Measurements from the supplement of paper PMC6555819.

Assays:
Assay in all cases: PBM binding z-score (relative to random genomic background probes); higher = stronger binding; sequences stand for … in GC…GCGATTGACAGCGTAGAATGAAGG
[1] = test system: FXR:RXRa (NR concentration 270 nM, RXRa partner concentration 90 nM)
Method in brief: (§1)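 Custom Agilent 4×180K protein-binding microarrays carried double-stranded probes, each with a 34-nt variable region. These regions held direct-repeat seeds, single-nucleotide variants, half-site ablations and random human genomic background sequences. Ligand-free nuclear receptor dimers were incubated on the arrays for 1 h, antibodies against each partner (one per run) detected binding, and scanned fluorescence was regression-normalized. Binding z-scores take the random background probes as reference.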

[2] = test system: LXRa:RXRa (NR concentration 270 nM, RXRa partner concentration 90 nM)
Method in brief: as §1

[3] = test system: LXRa homodimer (NR concentration 270 nM)
Method in brief: as §1

[4] = test system: LXRb:RXRa (NR concentration 270 nM, RXRa partner concentration 90 nM)
Method in brief: as §1

[5] = test system: LXRb homodimer (NR concentration 270 nM)
Method in brief: as §1

[6] = test system: PPARa:RXRa (NR concentration 270 nM, RXRa partner concentration 90 nM)
Method in brief: as §1

[7] = test system: PPARg:RXRa (NR concentration 180 nM, RXRa partner concentration 90 nM)
Method in brief: as §1

[8] = test system: PPARg:RXRa 270nM:90nM, anti-RXR (NR concentration 270 nM, RXRa partner concentration 90 nM)
Method in brief: as §1

[9] = test system: PPARg:RXRa 30nM:10nM, anti-RXR (NR concentration 30 nM, RXRa partner concentration 10 nM)
Method in brief: as §1

[10] = test system: PPARg:RXRa 90nM:30nM, anti-RXR (NR concentration 90 nM, RXRa partner concentration 30 nM)
Method in brief: as §1

CCTACTGGGCCATTCAGAGGTCATTGACCATATG
PBM binding z-score [1]: 3.07 | PBM binding z-score [2]: 4.59 | PBM binding z-score [3]: 6.66 | PBM binding z-score [4]: 3.95 | PBM binding z-score [5]: 0.537 | PBM binding z-score [6]: 3.86 | PBM binding z-score [7]: 2.55 | PBM binding z-score [8]: 3.37 | PBM binding z-score [9]: 1.07 | PBM binding z-score [10]: 2.25

TATACAGGGTCAAAGTCCAGAGTACGAATGTCGA
PBM binding z-score [1]: 6.87 | PBM binding z-score [2]: 6.67 | PBM binding z-score [3]: 3.54 | PBM binding z-score [4]: 5.33 | PBM binding z-score [5]: 3.32 | PBM binding z-score [6]: 5.98 | PBM binding z-score [7]: 6.93 | PBM binding z-score [8]: 6.5 | PBM binding z-score [9]: 3.78 | PBM binding z-score [10]: 5.77

TAGCCTAGGACATGGGCCAGTATACCACGCGAAC
PBM binding z-score [1]: -0.615 | PBM binding z-score [2]: -0.64 | PBM binding z-score [3]: -0.616 | PBM binding z-score [4]: -0.618 | PBM binding z-score [5]: -0.673 | PBM binding z-score [6]: -0.454 | PBM binding z-score [7]: 0.715 | PBM binding z-score [8]: -0.284 | PBM binding z-score [9]: -0.595 | PBM binding z-score [10]: -0.49

CGAAGTAGGTCAAGGACAGTGAATCTCCGCACGC
PBM binding z-score [1]: 3.88 | PBM binding z-score [2]: 2.75 | PBM binding z-score [3]: 0.0941 | PBM binding z-score [4]: 1.82 | PBM binding z-score [5]: -0.179 | PBM binding z-score [6]: 5.28 | PBM binding z-score [7]: 8.14 | PBM binding z-score [8]: 6.95 | PBM binding z-score [9]: 4.62 | PBM binding z-score [10]: 6.44

AGTCAAAGTTCACTAAGTAACGTAAGATTCAGCT
PBM binding z-score [1]: 4.76 | PBM binding z-score [2]: 4.94 | PBM binding z-score [3]: 3.18 | PBM binding z-score [4]: 3.15 | PBM binding z-score [5]: 1.11 | PBM binding z-score [6]: 3.95 | PBM binding z-score [7]: 5.72 | PBM binding z-score [8]: 5.28 | PBM binding z-score [9]: 2.69 | PBM binding z-score [10]: 4.76

TCGAGTAGGTTAGGGGCTTTCAGAATGGCGTCGA
PBM binding z-score [1]: -0.147 | PBM binding z-score [2]: 0.172 | PBM binding z-score [3]: -0.23 | PBM binding z-score [4]: 0.6 | PBM binding z-score [5]: -0.232 | PBM binding z-score [6]: 0.524 | PBM binding z-score [7]: 0.208 | PBM binding z-score [8]: 1.76 | PBM binding z-score [9]: 0.813 | PBM binding z-score [10]: 1.15

GGAACAAGGGCAAGTTGATAGCAGAGTTTGATGG
PBM binding z-score [1]: 0.62 | PBM binding z-score [2]: 0.417 | PBM binding z-score [3]: 0.0737 | PBM binding z-score [4]: 0.264 | PBM binding z-score [5]: -0.0748 | PBM binding z-score [6]: 0.929 | PBM binding z-score [7]: 1.04 | PBM binding z-score [8]: 0.726 | PBM binding z-score [9]: 0.251 | PBM binding z-score [10]: 0.632

GTGACTGGGGCAAAGCAGGTTACCATAAGGTTGG
PBM binding z-score [1]: 0.845 | PBM binding z-score [2]: 0.956 | PBM binding z-score [3]: 0.27 | PBM binding z-score [4]: 0.924 | PBM binding z-score [5]: -0.272 | PBM binding z-score [6]: 2.5 | PBM binding z-score [7]: 2.32 | PBM binding z-score [8]: 2.83 | PBM binding z-score [9]: 0.397 | PBM binding z-score [10]: 1.36

ATACCAAGGTGATCGTGAAGTCGTTGATACTAAC
PBM binding z-score [1]: 0.402 | PBM binding z-score [2]: 0.225 | PBM binding z-score [3]: 0.0745 | PBM binding z-score [4]: 0.448 | PBM binding z-score [5]: -0.0277 | PBM binding z-score [6]: 0.429 | PBM binding z-score [7]: 0.37 | PBM binding z-score [8]: 0.481 | PBM binding z-score [9]: -0.0865 | PBM binding z-score [10]: 0.2

CCTACTAGGCCATTCAGAGGTCATTGATCATATG
PBM binding z-score [1]: 3.52 | PBM binding z-score [2]: 4.52 | PBM binding z-score [3]: 7.03 | PBM binding z-score [4]: 4.15 | PBM binding z-score [5]: 1.58 | PBM binding z-score [6]: 4.04 | PBM binding z-score [7]: 3.11 | PBM binding z-score [8]: 3.87 | PBM binding z-score [9]: 1.41 | PBM binding z-score [10]: 3.08

GCTCCTAGGTCAACTGATGGTCAGCTAAAGCTCG
PBM binding z-score [1]: 4.73 | PBM binding z-score [2]: 3.62 | PBM binding z-score [3]: 0.561 | PBM binding z-score [4]: 3.01 | PBM binding z-score [5]: 0.879 | PBM binding z-score [6]: 4.1 | PBM binding z-score [7]: 2.53 | PBM binding z-score [8]: 3.46 | PBM binding z-score [9]: 1.21 | PBM binding z-score [10]: 2.51

ATCTCTAGGTAACAAGTTTAGTGAAAGAGAGGAC
PBM binding z-score [1]: 0.428 | PBM binding z-score [2]: 0.215 | PBM binding z-score [3]: 0.326 | PBM binding z-score [4]: 0.212 | PBM binding z-score [5]: 0.657 | PBM binding z-score [6]: 0.577 | PBM binding z-score [7]: 0.844 | PBM binding z-score [8]: 1.35 | PBM binding z-score [9]: 0.486 | PBM binding z-score [10]: 1.37

CCTGCTAGGTCATGGTCAGATAATCTACAGTATG
PBM binding z-score [1]: 3.8 | PBM binding z-score [2]: 2.5 | PBM binding z-score [3]: 0.343 | PBM binding z-score [4]: 1.93 | PBM binding z-score [5]: 0.146 | PBM binding z-score [6]: 3.64 | PBM binding z-score [7]: 2.85 | PBM binding z-score [8]: 2.71 | PBM binding z-score [9]: 0.675 | PBM binding z-score [10]: 1.95

ACAAACAGGTGAGTGAAGGTAACTCAGCTGGACG
PBM binding z-score [1]: 0.326 | PBM binding z-score [2]: -0.0872 | PBM binding z-score [3]: -0.278 | PBM binding z-score [4]: -0.542 | PBM binding z-score [5]: -0.3 | PBM binding z-score [6]: 0.367 | PBM binding z-score [7]: 0.682 | PBM binding z-score [8]: 0.103 | PBM binding z-score [9]: 0.0977 | PBM binding z-score [10]: 0.229

AGAATGAGGTTATACGTAGATCAGGGATGAAAGT
PBM binding z-score [1]: 2.37 | PBM binding z-score [2]: 1.9 | PBM binding z-score [3]: 0.0703 | PBM binding z-score [4]: 1.68 | PBM binding z-score [5]: -0.152 | PBM binding z-score [6]: 3.09 | PBM binding z-score [7]: 2.07 | PBM binding z-score [8]: 2.01 | PBM binding z-score [9]: 0.736 | PBM binding z-score [10]: 1.73

TCTTGTAGATCAACAGGAGATTAAGAAAGATCGA
PBM binding z-score [1]: -0.494 | PBM binding z-score [2]: -0.198 | PBM binding z-score [3]: -0.713 | PBM binding z-score [4]: -0.321 | PBM binding z-score [5]: -0.695 | PBM binding z-score [6]: 0.133 | PBM binding z-score [7]: 0.237 | PBM binding z-score [8]: 0.964 | PBM binding z-score [9]: 2.14 | PBM binding z-score [10]: 1.68

ATCGACAGGTCGAGGTGAGTATAGAGAAAGGGAA
PBM binding z-score [1]: 0.437 | PBM binding z-score [2]: 0.548 | PBM binding z-score [3]: -0.71 | PBM binding z-score [4]: 0.0707 | PBM binding z-score [5]: -0.444 | PBM binding z-score [6]: 1.51 | PBM binding z-score [7]: 0.748 | PBM binding z-score [8]: 0.211 | PBM binding z-score [9]: 0.16 | PBM binding z-score [10]: 0.281

TGTCAAAATTCAAAGGTAACGTAAGTATCCACAC
PBM binding z-score [1]: 0.567 | PBM binding z-score [2]: 0.663 | PBM binding z-score [3]: -0.00824 | PBM binding z-score [4]: 0.809 | PBM binding z-score [5]: 0.161 | PBM binding z-score [6]: 1.13 | PBM binding z-score [7]: 0.99 | PBM binding z-score [8]: 1.47 | PBM binding z-score [9]: 0.972 | PBM binding z-score [10]: 1.39

TCATATGGGTAATACAGGTGAAAGTCGGCATCTA
PBM binding z-score [1]: 0.355 | PBM binding z-score [2]: 1.4 | PBM binding z-score [3]: 0.0107 | PBM binding z-score [4]: 0.779 | PBM binding z-score [5]: -0.138 | PBM binding z-score [6]: 1.82 | PBM binding z-score [7]: 1.1 | PBM binding z-score [8]: 2.13 | PBM binding z-score [9]: 2.8 | PBM binding z-score [10]: 2.4

AGAATGAGGTTATTAATATCAGGGAATTGCGGTC
PBM binding z-score [1]: 1.19 | PBM binding z-score [2]: 1.32 | PBM binding z-score [3]: 0.394 | PBM binding z-score [4]: 1.3 | PBM binding z-score [5]: -0.0827 | PBM binding z-score [6]: 2.47 | PBM binding z-score [7]: 1.54 | PBM binding z-score [8]: 1.67 | PBM binding z-score [9]: 0.598 | PBM binding z-score [10]: 1.35

TAGCCTAGGTCATTCCGGGGCCAGTATAGAAAGC
PBM binding z-score [1]: 4.26 | PBM binding z-score [2]: 3.29 | PBM binding z-score [3]: 0.811 | PBM binding z-score [4]: 2.53 | PBM binding z-score [5]: 1.33 | PBM binding z-score [6]: 3.21 | PBM binding z-score [7]: 1.75 | PBM binding z-score [8]: 2.04 | PBM binding z-score [9]: 0.233 | PBM binding z-score [10]: 1.01

ACTAGTTGGTCAGCTGAGGTCACATACAATTCGG
PBM binding z-score [1]: 2.13 | PBM binding z-score [2]: 2.95 | PBM binding z-score [3]: 2.7 | PBM binding z-score [4]: 3.37 | PBM binding z-score [5]: 0.543 | PBM binding z-score [6]: 3.41 | PBM binding z-score [7]: 1.77 | PBM binding z-score [8]: 1.98 | PBM binding z-score [9]: 0.658 | PBM binding z-score [10]: 1.17

GCTAGGAGGCCATTTGGGTCACTCAATGACGGGC
PBM binding z-score [1]: 0.677 | PBM binding z-score [2]: 0.0368 | PBM binding z-score [3]: -0.495 | PBM binding z-score [4]: 0.118 | PBM binding z-score [5]: -0.985 | PBM binding z-score [6]: 1.73 | PBM binding z-score [7]: 0.825 | PBM binding z-score [8]: 0.402 | PBM binding z-score [9]: -0.518 | PBM binding z-score [10]: 0.187

CGAACTCGGTCATCCAGGACAGTGAATACATTGA
PBM binding z-score [1]: 1.39 | PBM binding z-score [2]: 0.744 | PBM binding z-score [3]: 0.283 | PBM binding z-score [4]: 0.275 | PBM binding z-score [5]: -0.494 | PBM binding z-score [6]: 0.964 | PBM binding z-score [7]: 1.14 | PBM binding z-score [8]: 0.895 | PBM binding z-score [9]: 0.134 | PBM binding z-score [10]: 0.455
